Experimental data taken from PubChem BioAssay (NCI).
The panel holds about 83,000 compounds, 20% with a hit somewhere; the sample as a whole holds those more often.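 Activity criterion: percent growth below 10, measured after cells in 96-well plates were exposed to a single compound concentration for 48 hours.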 A number with no mark means an inactive call. The source made the active and inactive calls.

system: SK-MEL-5 melanoma; test: NCI-60 one-dose screen, 48 h (100 = growth as untreated, 0 = no growth, -100 = all killed); settings: 10 µM unless noted
Description: Growth inhibition of the SK-MEL-5 human tumor cell line is measured as a screen for anti-cancer activity. Cells are grown in 96 well plates and exposed to the test compound for 48 hours. Compounds are tested at a single concentration, which is 10^-5 M for most compounds. The reported endpoint is percent growth (GI% or GIPRCNT), where numbers from 0 - 100% represent growth inhibition, and numbers from -100% - 0 represent cell death. For example, a value of 40 represents 60% growth inhibition. A value of 0 means no net growth occurred over the course of the experiment. A value of -40 indicates 40% of cells at the beginning of the experiment died by the end of the experiment. A value of -100 means all cells are dead at the end of the experiment.
NCI-60 Human Tumor Cell Lines Screen was performed using the standard one-dose NCI protocol, which is described in more detail at https://dtp.cancer.gov/discovery_development/nci-60/default.htm.
Compounds with GIPRCNT values below 10 were considered active. Activity score was based on GIPRCNT using the following formula: […]
Score is 0 for GIPRCNT values of 100 or above, 50 for GIPRCNT values of 0, and 100 for GIPRCNT values of -100.

SMILES | growth
NC(=S)N/N=C/c1ccc(OC(=O)COc2cc(Cl)c(Cl)cc2Cl)cn1 | 21.8%
C#CC(=O)Nc1cccc2c1cc(C)n2-c1nc2c(c(NCc3ccccc3)n1)CCCC2 | -96.1% (active)
COc1ccc(C2=NN(C(C)=O)C(c3cn(Cc4ccc(Cl)cc4)c4ccccc34)C2)cc1 (stereo not given) | 85.6%
O=C1Nc2c(ccc(Cl)c2Cl)/C1=C/c1ccc([N+](=O)[O-])cc1 | 99.6%
COc1cc(/C=C2\C(=O)N(Cc3ccc(Cl)cc3)c3ccccc32)cc(OC)c1OC | 41.6%
N#Cc1c(NC(=O)c2cccc(Br)c2)sc2c1CCCC2 | 89.8%
COc1ccc(C(=O)c2cc(C)c(OC)c(C)c2)c(OC)c1O | -34.5% (active)
CN(C)CCCn1c2c(c3ccc(-c4ccn[nH]4)cc3c1=O)C(=O)c1ccccc1-2 | 31.5%
O=C1CCC(NC(=S)Nc2ccccc2)N1 (stereo not given) | 106%
CCCCCCCCCCCCC1CCC/C=C\CCC(=O)O1 (stereo not given) | 104%
CC(C)(C)OC(=O)N1CCN(c2ccc(N)cc2)C(=O)C1 | 99.2%
CC(Oc1ccc(C(=O)NS(=O)(=O)C(C)(C)C)cc1C(F)(F)F)c1ccc(Oc2ccccc2)cn1 (stereo not given) | 45.1%
CCCCCCCCCCCCCCCCCCOc1ccccc1N | 98.2%
Cc1c(C(=O)NO)sc2ncnc(Nc3ccc(NC(=S)Nc4ccccc4)cc3)c12 | 101%
S=c1[nH]cccc1-c1nnc2n1Nc1nc3ccc(Cl)cc3cc1CS2 | 98%
COc1cc(-c2nc3occn3c2-c2ccnc(NCCNS(=O)(=O)c3ccc(Cl)cc3)n2)ccc1F | 66.1%
COc1ccc(/C=C\c2nc3ccccc3s2)cc1OP(=O)(O)O | 21.8%
COc1cc(-c2cc(=O)oc3cc(O)ccc23)cc(OC)c1OC | 91.4%
O=C(Nc1ccc2ncnc(Nc3ccc(Oc4cccc(F)c4)c(Cl)c3)c2c1)c1ccc(CN2CCOCC2)cc1 | 4.82% (active)
O=C1Nc2ccccc2/C1=C\c1cccc(/C=C2/C(=O)Nc3ccccc32)n1 | -99.1% (active)

SMILES | growth
CN(C)C(=O)OCc1nc2c(N3CCOCC3)nc(-c3ccccc3)nc2n1C | -95.7% (active)
COc1ccc(C2CC(c3cccc(Nc4ccncc4)c3)=NN2c2ccc(Cl)cc2)cc1 (stereo not given) | 61.3%
COc1cnccc1-c1nc2ccc3[nH]ncc3c2c2c1CCCC2 | 54.1%
CN(Cc1ccccc1)c1nc(Cl)c(C2CC(c3ccc(Cl)cc3)=Cc3[nH][nH]c(=O)c32)s1 (stereo not given) | 88.2%
COc1ccc(C(=O)c2cc3c(N)c(C(=O)Nc4cccc(Br)c4C)sc3nc2C)cc1 | -36.2% (active)
CCCCCCCCOc1ccc(/C=N/Nc2cc(C)nc3ccc(Cl)cc23)cc1 | 96%
Clc1ccc2c(c1)c(-c1ccccc1)nc1nncn12 | 105%
O=C(Nc1cccc(Cl)c1)Oc1c(Br)c(Br)c(Br)c(Br)c1Br | 75.2%
O=C(Nc1ccc2cc3ccc(NC(=O)N4CCCCCC4)cc3nc2c1)N1CCCCCC1 | -94.4% (active)
CC(=O)[C@@H]1CC[C@]2(C(N)=O)CC[C@]3(C)[C@H](CC[C@@H]4[C@@]5(C)CCC(=O)C(C)(C)[C@@H]5CC[C@]43C)[C@@H]12 | 101%
Cn1ncc2c(Nc3ccccc3Cl)nc(Cl)nc21 | 107%
Cc1c2c(cc[n+]1Cc1ccccc1)c1ccc(OCC3CCCCC3)cc1n2CC1CCCCC1 | -100% (active)
CCNC(=O)c1[nH]cc(-c2ccc(OC)cc2)c1-c1cc(OC)c(OC)c(OC)c1 | 16%
COc1ccc2c(Nc3ccc(NS(C)(=O)=O)cc3)c3ccccc3nc2c1 | -94.6% (active)
CCN1C(=O)/C(=c2\sc3n(c2=O)NC2C(N=3)N(CC)C(=O)N2CC)c2ccccc21 (stereo not given) | 30.9%
Cc1ccc(C2CC(c3cccc(Nc4ccncc4)c3)=NN2c2ccccc2)cc1 (stereo not given) | -94.1% (active)
O=C1CCCN1c1cccc2cccnc12 | 99.1%
O=C1/C(=C/c2ccc(O)cc2)COc2ccc(-c3ccccc3)cc21 | 81.7%
COC(=O)C(c1ccccc1)C(CC(=O)c1ccccc1)c1ccccc1 (stereo not given) | 82.1%
O=C(OC(OC(=O)c1cc(Cl)cc(Cl)c1)c1cccc2ccccc12)c1ccccc1 (stereo not given) | 102%
